Out of some 5,500 compounds screened, about 2,000 (36%) were called active. Roughly 18% stayed inconclusive and do not appear here. Cut-off read from the data, not from the text of the source: active = normalized growth mostly below about 0.91 (no sharp cut-off); inconclusive = no clear call, values can overlap the other calls; inactive = mostly above about 0.92. Some of the results follow.
Assay: chemical genetic growth profiling, strain panel (AID 1159580);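 note: tested at 20 µM; growth read once vehicle control cultures reached saturation at 30 °C; 1 = growth at the plate median or of vehicle wells; lower values mean less growth of the strain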
Conditions: S. cerevisiae deletion strains, growth OD
[1] = locus YAR019C, strain CDC15, hits give low values
[2] = locus YBL105C, strain PKC1, hits give low values
[3] = locus YBR135W, strain CKS1, hits give low values
[4] = locus YBR136W, strain MEC1, hits give low values
[5] = locus YBR160W, strain CDC28, hits give low values
[6] = locus YDL017W, strain CDC7, hits give low values
[7] = locus YDL028C, strain MPS1, hits give low values
[8] = locus YDL101C, strain DUN1, hits give low values
[9] = locus YDL108W, strain KIN28, hits give low values
[10] = locus YDL132W, strain cdc53, hits give low values
[11] = locus YDL214C, strain PRR2, hits give low values
[12] = locus YDR052C, strain DBF4, hits give low values
[13] = locus YDR054C, strain cdc34, hits give low values
[14] = locus YDR226W, strain ADK1, hits give low values
[15] = locus YDR477W, strain SNF1, hits give low values
[16] = locus YER123W, strain YCK3, hits give low values
[17] = locus YER133W, strain GLC7, hits give low values
[18] = locus YFL009W, strain cdc4, hits give low values
[19] = locus YFL029C, strain CAK1, hits give low values
[20] = locus YFR003C, strain YPI1, hits give low values
[21] = locus YFR019W, strain FAB1, hits give low values
[22] = locus YFR028C, strain CDC14, hits give low values
[23] = locus YGR040W, strain KSS1, hits give low values
[24] = locus YGR052W, strain FMP48, hits give low values
[25] = locus YGR092W, strain DBF2, hits give low values
[26] = locus YHR030C, strain SLT2, hits give low values
[27] = locus YHR079C, strain IRE1, hits give low values
[28] = locus YHR082C, strain KSP1, hits give low values
[29] = locus YHR205W, strain SCH9, hits give low values
[30] = locus YIL147C, strain SLN1, hits give low values
[31] = locus YJL095W, strain BCK1, hits give low values
[32] = locus YJL128C, strain PBS2, hits give low values
[33] = locus YJL157C, strain FAR1, hits give low values
[34] = locus YJR016C, strain ILV3, hits give low values
[35] = locus YJR066W, strain TOR1 (second series), hits give low values
[36] = locus YJR066W, strain TOR1, hits give low values
[37] = locus YKL048C, strain ELM1, hits give low values
[38] = locus YKL067W, strain YNK1, hits give low values
[39] = locus YKL101W, strain HSL1, hits give low values
[40] = locus YKL193C, strain SDS22, hits give low values
[41] = locus YKL203C, strain TOR2, hits give low values
[42] = locus YLR113W, strain HOG1, hits give low values
[43] = locus YLR133W, strain CKI1, hits give low values
[44] = locus YLR403W, strain SFP1, hits give low values
[45] = locus YML070W, strain DAK1, hits give low values
[46] = locus YMR001C, strain CDC5, hits give low values
[47] = locus YMR205C, strain PFK2 (second series), hits give low values
[48] = locus YMR277W, strain FCP1, hits give low values
[49] = locus YNL006W, strain LST8, hits give low values
[50] = locus YNL020C, strain ARK1, hits give low values
[51] = locus YNL161W, strain CBK1, hits give low values
[52] = locus YNL183C, strain NPR1, hits give low values
[53] = locus YNL207W, strain RIO2, hits give low values
[54] = locus YNL222W, strain SSU72, hits give low values
[55] = locus YNL307C, strain MCK1 (second series), hits give low values
[56] = locus YOL078W, strain AVO1, hits give low values
[57] = locus YOL136C, strain PFK27, hits give low values
[58] = locus YOR061W, strain CKA2, hits give low values
[59] = locus YOR119C, strain RIO1, hits give low values
[60] = locus YOR231W, strain MKK1, hits give low values
[61] = locus YOR329C, strain SCD5, hits give low values
[62] = locus YPL031C, strain PHO85, hits give low values
[63] = locus YPL153C, strain RAD53, hits give low values
[64] = locus YPL204W, strain HRR25, hits give low values
[65] = locus YPL209C, strain IPL1, hits give low values
[66] = locus YPL256C, strain CLN2, hits give low values
[67] = locus YPR025C, strain CCL1, hits give low values
[68] = locus YPR106W, strain ISR1, hits give low values
[69] = locus YPR111W, strain DBF20, hits give low values
[70] = strain NNK1, hits give low values
[71] = strain TSCII, hits give low values

Measured: normalized growth

Fc1cc(I)ccc1Nc1ccnc2cc(Cl)ccc12
active: [26] 0.841
inactive: [1] 0.977 | [2] 0.975 | [3] 0.981 | [4] 0.989 | [5] 0.978 | [6] 0.977 | [7] 0.979 | [8] 0.981 | [9] 0.986 | [10] 0.986 | [11] 0.911 | [12] 0.968 | [13] 0.974 | [14] 0.993 | [15] 0.949 | [16] 0.901 | [17] 0.948 | [18] 0.978 | [19] 0.98 | [20] 0.991 | [21] 0.943 | [22] 0.981 | [23] 0.918 | [24] 1.06 | [25] 0.954 | [27] 1 | [28] 0.974 | [29] 0.93 | [30] 0.981 | [31] 0.939 | [32] 0.978 | [33] 0.954 | [34] 0.975 | [35] 0.953 | [36] 0.958 | [37] 0.94 | [38] 0.934 | [39] 0.932 | [40] 0.991 | [41] 0.976 | [42] 0.915 | [43] 0.933 | [44] 0.95 | [45] 0.933 | [46] 0.985 | [47] 0.937 | [48] 0.984 | [49] 0.998 | [50] 0.912 | [51] 0.983 | [52] 0.957 | [53] 0.984 | [54] 0.996 | [55] 0.91 | [56] 0.981 | [57] 0.925 | [58] 0.966 | [59] 1.02 | [60] 0.95 | [61] 0.986 | [62] 0.911 | [63] 0.923 | [64] 0.912 | [65] 0.983 | [66] 0.951 | [67] 0.986 | [68] 0.973 | [69] 0.972 | [70] 0.973 | [71] 0.982

Cc1ccc(Nc2ccnc3cc(Cl)ccc23)cc1F
active: [26] 0.826
inactive: [1] 0.997 | [2] 0.993 | [3] 0.995 | [4] 0.995 | [5] 0.988 | [6] 1 | [7] 0.991 | [8] 0.992 | [9] 0.995 | [10] 0.987 | [11] 0.942 | [12] 0.991 | [13] 0.985 | [14] 0.997 | [15] 0.946 | [16] 0.918 | [17] 0.96 | [18] 0.983 | [19] 0.986 | [20] 0.996 | [21] 0.943 | [22] 0.989 | [23] 0.945 | [24] 1.06 | [25] 0.973 | [27] 0.96 | [28] 1 | [29] 0.915 | [30] 0.992 | [31] 0.905 | [32] 0.935 | [33] 0.965 | [34] 0.998 | [35] 0.946 | [36] 0.967 | [37] 0.943 | [38] 0.937 | [39] 0.951 | [40] 0.997 | [41] 0.977 | [42] 0.924 | [43] 0.94 | [44] 0.951 | [45] 0.947 | [46] 0.995 | [47] 0.956 | [48] 0.995 | [49] 1.01 | [50] 0.943 | [51] 1 | [52] 0.936 | [53] 0.997 | [54] 1 | [55] 0.918 | [56] 0.997 | [57] 0.934 | [58] 0.978 | [59] 1.04 | [60] 0.972 | [61] 0.996 | [62] 0.947 | [63] 0.938 | [64] 0.927 | [65] 0.998 | [66] 0.92 | [67] 0.99 | [68] 0.994 | [69] 0.976 | [70] 0.981 | [71] 0.99

From PubChem BioAssay AID1159580 (chemical genetic matrix, 2015)
